# The source made the active and inactive calls.
# Experiments:
# [1] = small molecules captured by biotinylated probe aFSTL3 – biochemical, small-molecule microarray, fluorescence 635/667, stem cell growth factor project, primary screen (AID 1064); details: higher = more signal;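 further: measures binding of the biotinylated anti-FSTL3 antibody to printed compounds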
# [2] = binders from COS7 lysate, DM2A8 probe, primary screen, torsin A project, cell lysate, small-molecule microarray, fluorescence 635/667 (AID 1065); details: higher = more signal, COS7 lysate expressing mutant human TOR1A
# [3] = small molecules captured by biotinylated probe aFGF2 – biochemical, small-molecule microarray, fluorescence 635/667, stem cell growth factor project, primary screen (AID 1067); details: higher = more signal;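 further: measures binding of biotinylated aFGF2 protein to printed compounds on slides; z-score merges feature fluorescence and signal-to-noise across triplicate slides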
# [4] = small molecules captured by biotinylated probe aFGF10 – biochemical, small-molecule microarray, fluorescence 635/667, stem cell growth factor project, primary screen (AID 1071); details: higher = more signal;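 further: score merges 667 nm spot intensity and signal to noise from triplicate slides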
# [5] = target: Neurogenic locus notch homolog protein 2 (Homo sapiens) (UniProt Q04721); test: small molecules binding Notch2 protein – biochemical, small-molecule microarray, 635 nm fluorescence, stem cell growth factors, primary screen (AID 1073); details: higher = more signal
# [6] = target: Pro-neuregulin-1, membrane-bound isoform (Homo sapiens) (UniProt Q02297); test: small molecules binding neuregulin-1 protein – biochemical, small-molecule microarray, fluorescence 635/667, psychiatric disease protein project, primary screen (AID 1075); details: NRG1 binding, 635 nm fluorescence, higher = more signal;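 further: score combines 667 nm spot fluorescence with signal to noise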
# Chain of Pro-neuregulin-1, membrane-bound isoform (Homo sapiens) (Q02297 whole entry, looked up, the tested form may be a part, canonical isoform): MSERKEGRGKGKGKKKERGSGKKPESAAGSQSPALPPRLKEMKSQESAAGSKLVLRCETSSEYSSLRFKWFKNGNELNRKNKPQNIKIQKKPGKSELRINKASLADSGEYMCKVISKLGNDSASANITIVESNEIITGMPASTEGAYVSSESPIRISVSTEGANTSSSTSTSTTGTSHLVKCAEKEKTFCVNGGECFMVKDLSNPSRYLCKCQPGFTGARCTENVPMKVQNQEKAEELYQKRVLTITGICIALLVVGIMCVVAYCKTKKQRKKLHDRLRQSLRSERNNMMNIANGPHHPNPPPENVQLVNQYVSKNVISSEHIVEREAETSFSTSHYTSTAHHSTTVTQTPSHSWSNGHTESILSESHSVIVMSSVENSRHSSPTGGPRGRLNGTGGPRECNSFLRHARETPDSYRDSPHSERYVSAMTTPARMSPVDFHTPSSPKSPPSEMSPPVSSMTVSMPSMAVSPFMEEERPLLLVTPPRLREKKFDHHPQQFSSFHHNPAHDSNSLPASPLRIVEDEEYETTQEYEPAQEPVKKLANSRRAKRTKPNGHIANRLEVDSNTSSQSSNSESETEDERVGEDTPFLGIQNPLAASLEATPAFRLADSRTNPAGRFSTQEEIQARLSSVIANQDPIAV
# [7] = test system: Neuregulin-1 EGF-like domain; test: small molecules binding NRG1 EGF domain – biochemical, small-molecule microarray, 635 nm fluorescence, primary screen (AID 1081); details: higher = more signal;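 further: binding of the protein to compounds printed on small-molecule microarray slides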
# [8] = FRG1 expression reporter modulators in myotubes – cell-based, C2C12 myotubes, firefly/Renilla luciferase, luminescence, FRG1 inhibition for FSHD, primary screen (AID 1084); details: FRG1 promoter luciferase, higher = more signal, called active from +8 up or from −8 down
# [9] = small molecules captured by biotinylated probe aFST – biochemical, small-molecule microarray, fluorescence 635/667, stem cell growth factor project, primary screen (AID 1086); details: higher = more signal;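 further: score merges 667 nm fluorescence with signal-to-noise of each printed compound spot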
# [10] = binders of probe aHhip on microarray, primary screen, stem cell growth factor project, biochemical, small-molecule microarray, fluorescence 635/667 (AID 1087); details: higher = more signal;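 further: score merges spot fluorescence at 667nm with spot signal to noise ratio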
# [11] = test system: PRMT1 (protein arginine N-methyltransferase 1); test: small molecules binding arginine methyltransferase PRMT1 – biochemical, small-molecule microarray, 635 nm fluorescence, primary screen (AID 1088); details: higher = more signal;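 further: binding of Prmt1 protein to compounds spotted on small-molecule microarray slides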
# [12] = growth effects on S. cerevisiae YJM789 – YJM789 clinical isolate, OD600, 24 h, basal, primary screen (AID 1089); details: higher = more signal, called active from +8 up or from −8 down;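 further: growth of clinical yeast isolate S. cerevisiae YJM 789 seeded 1000 cells per well; test concentration not given here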
# [13] = S. pombe growth modifiers, basal conditions – strain 972, OD600, 24 h, no modulator, primary screen (AID 1090);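 further: basal condition with compound alone and no growth modifier present; test concentration not given here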; details: S. pombe 972 growth, higher = more signal, called active from +8 up or from −8 down
# [14] = budding yeast growth modifiers under rapamycin – strain BY4716, OD600, 96 h, primary screen (AID 1091); further: test concentration not given here; details: S. cerevisiae BY4716 + rapamycin, higher = more signal, called active from +8 up or from −8 down
# [15] = target: Torsin-1A-interacting protein 2 (Homo sapiens) (UniProt Q8NFQ8); test: small molecules binding lysate-expressed LULL1 – cell lysate, human LULL1 lysate, 635/667 nm fluorescence, primary screen (AID 1092); details: small-molecule microarray, hLULL1 lysate binding, 635 nm fluorescence; higher = more signal;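 further: probe is lysate of COS7 cells overexpressing human LULL1; score merges per-feature 667 nm fluorescence with signal-to-noise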
# Chain of Torsin-1A-interacting protein 2 (Homo sapiens) (Q8NFQ8 whole entry, looked up): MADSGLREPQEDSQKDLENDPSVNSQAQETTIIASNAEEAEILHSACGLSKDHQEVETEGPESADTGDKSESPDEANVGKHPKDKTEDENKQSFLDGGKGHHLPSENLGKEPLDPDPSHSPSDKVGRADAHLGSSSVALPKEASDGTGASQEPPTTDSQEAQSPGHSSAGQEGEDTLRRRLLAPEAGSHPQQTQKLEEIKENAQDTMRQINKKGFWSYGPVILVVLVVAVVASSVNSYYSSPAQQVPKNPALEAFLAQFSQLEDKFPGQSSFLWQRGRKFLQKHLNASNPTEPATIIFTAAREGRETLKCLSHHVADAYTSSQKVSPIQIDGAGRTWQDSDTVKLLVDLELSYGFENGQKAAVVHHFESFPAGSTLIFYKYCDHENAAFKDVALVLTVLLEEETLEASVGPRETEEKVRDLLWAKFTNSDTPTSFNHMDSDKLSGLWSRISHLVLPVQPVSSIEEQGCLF
# [16] = optical density change of DRC41 E. coli – strain DRC41, OD650, 24 h, E. coli filamentation project, primary screen (AID 1093);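 further: MC1000 strain lacking acrAB efflux and sulA so SOS filamentation is blocked; test concentration not given here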; details: E. coli DRC41 growth, higher = more signal, called active from +8 up or from −8 down
# [17] = probe aLefty2 binding to arrayed compounds – biochemical, biotinylated probe, 635/667 nm fluorescence, primary screen (AID 1094); details: small-molecule microarray, higher = more signal;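 further: score merges spot fluorescence near 667 nm with spot signal-to-noise ratio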
# [18] = test system: Noggin (protein binding on small-molecule microarray); test: small molecules binding Noggin protein – biochemical, 635/667 nm fluorescence, primary screen (AID 1095); details: 635 nm fluorescence, higher = more signal;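 further: score merges 667 nm feature fluorescence with signal to noise over triplicate slides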
# [19] = target: Neurogenic locus notch homolog protein 3 (Homo sapiens) (UniProt Q9UM47); test: small molecules binding NOTCH3 protein – biochemical, 635/667 nm fluorescence, primary screen (AID 1096); details: small-molecule microarray, 635 nm fluorescence, higher = more signal
# Chain of Neurogenic locus notch homolog protein 3 (Homo sapiens) (Q9UM47 whole entry, looked up): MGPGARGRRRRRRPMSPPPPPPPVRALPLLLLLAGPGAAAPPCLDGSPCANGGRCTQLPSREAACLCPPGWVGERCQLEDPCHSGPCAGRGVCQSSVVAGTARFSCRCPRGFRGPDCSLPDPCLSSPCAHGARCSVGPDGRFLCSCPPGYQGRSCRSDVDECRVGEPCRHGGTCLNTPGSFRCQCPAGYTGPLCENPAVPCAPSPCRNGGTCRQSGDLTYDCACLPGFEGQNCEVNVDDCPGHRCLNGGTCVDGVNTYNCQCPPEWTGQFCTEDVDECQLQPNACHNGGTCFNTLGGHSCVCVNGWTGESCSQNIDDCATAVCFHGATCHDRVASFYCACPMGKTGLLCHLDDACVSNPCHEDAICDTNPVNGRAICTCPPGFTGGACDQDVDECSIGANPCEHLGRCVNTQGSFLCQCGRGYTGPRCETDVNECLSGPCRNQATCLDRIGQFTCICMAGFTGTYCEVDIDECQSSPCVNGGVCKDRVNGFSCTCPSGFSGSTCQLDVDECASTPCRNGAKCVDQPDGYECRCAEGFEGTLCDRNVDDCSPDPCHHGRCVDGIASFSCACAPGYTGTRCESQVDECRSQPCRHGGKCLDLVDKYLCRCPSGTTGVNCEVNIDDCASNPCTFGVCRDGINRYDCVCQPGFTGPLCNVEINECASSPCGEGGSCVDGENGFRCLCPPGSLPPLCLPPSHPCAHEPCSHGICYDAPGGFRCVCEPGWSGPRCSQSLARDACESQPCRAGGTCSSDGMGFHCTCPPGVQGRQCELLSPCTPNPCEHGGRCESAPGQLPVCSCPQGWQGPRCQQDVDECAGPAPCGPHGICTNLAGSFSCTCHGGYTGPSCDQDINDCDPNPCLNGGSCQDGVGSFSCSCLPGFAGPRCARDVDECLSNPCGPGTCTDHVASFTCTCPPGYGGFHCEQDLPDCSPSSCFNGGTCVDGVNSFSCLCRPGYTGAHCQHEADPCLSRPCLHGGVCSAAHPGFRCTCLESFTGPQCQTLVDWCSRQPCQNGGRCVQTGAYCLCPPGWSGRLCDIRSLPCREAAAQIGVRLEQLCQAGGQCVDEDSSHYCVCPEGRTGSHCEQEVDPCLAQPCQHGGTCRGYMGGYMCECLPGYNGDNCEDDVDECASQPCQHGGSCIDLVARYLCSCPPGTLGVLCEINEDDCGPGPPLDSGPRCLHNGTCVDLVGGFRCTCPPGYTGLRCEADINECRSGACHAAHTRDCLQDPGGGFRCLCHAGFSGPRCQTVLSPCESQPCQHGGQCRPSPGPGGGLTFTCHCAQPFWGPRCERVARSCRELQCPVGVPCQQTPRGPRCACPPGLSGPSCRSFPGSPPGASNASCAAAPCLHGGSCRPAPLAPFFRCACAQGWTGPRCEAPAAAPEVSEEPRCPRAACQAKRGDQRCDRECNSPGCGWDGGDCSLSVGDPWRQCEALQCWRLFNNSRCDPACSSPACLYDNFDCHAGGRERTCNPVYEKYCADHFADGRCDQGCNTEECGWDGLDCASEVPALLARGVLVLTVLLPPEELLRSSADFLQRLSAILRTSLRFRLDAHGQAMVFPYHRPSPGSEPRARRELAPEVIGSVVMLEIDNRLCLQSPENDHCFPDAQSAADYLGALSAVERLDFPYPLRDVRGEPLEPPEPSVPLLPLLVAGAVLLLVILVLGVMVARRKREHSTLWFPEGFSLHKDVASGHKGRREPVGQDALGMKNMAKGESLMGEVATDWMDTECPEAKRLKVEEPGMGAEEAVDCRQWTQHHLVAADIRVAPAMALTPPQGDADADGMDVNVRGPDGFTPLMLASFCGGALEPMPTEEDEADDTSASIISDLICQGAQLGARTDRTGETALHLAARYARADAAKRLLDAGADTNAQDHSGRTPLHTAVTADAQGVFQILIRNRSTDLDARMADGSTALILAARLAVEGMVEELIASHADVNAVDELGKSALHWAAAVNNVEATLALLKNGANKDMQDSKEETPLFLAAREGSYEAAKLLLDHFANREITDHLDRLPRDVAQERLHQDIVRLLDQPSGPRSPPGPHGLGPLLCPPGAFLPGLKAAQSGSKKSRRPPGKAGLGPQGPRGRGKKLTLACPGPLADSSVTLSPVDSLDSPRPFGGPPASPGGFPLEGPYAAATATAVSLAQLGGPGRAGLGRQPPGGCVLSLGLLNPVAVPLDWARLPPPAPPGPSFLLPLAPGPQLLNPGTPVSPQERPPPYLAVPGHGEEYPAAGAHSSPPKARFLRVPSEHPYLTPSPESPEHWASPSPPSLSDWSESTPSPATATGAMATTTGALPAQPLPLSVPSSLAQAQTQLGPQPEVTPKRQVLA
# [20] = probe aEGFR binding to arrayed compounds – biochemical, biotinylated probe, 635/667 nm fluorescence, primary screen (AID 1097); details: small-molecule microarray, higher = more signal;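 further: probe is a biotinylated anti-EGFR antibody binding compounds printed on slides; score combines fluorescence near 667 nm and signal to noise of each spot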
SMILES,composite z-score [1],composite z-score [2],composite z-score [3],composite z-score [4],composite z-score [5],composite z-score [6],composite z-score [7],z-score [8],composite z-score [9],composite z-score [10],composite z-score [11],z-score [12],z-score [13],z-score [14],composite z-score [15],z-score [16],composite z-score [17],composite z-score [18],composite z-score [19],composite z-score [20]
COC(=O)CC=C[C@@H](C)[C@@H](C=NO[C@@H]1O[C@H](COC(C)=O)[C@@H](OC(C)=O)[C@H](OC(C)=O)[C@H]1OC(C)=O)NS(=O)(=O)c1ccc(C)cc1,-0.486,0.969,-0.158,0.367,1.11,-0.993,-1.37,-0.443 (inactive),0.068,-0.0645,1.41,0.0457 (inactive),-0.23 (inactive),-0.615 (inactive),-0.147,-1.32 (inactive),-0.134,0.521,0.545,-0.152
CO[C@@H]1C=CCC(=O)N2CCC[C@H]2C(=O)OC[C@@H](C)C(=O)OC[C@H]1C,-0.605,1.7,-0.159,0.492,0.156,-0.582,0.477,-1.15 (inactive),0.274,0.238,0.865,-0.0313 (inactive),-1.32 (inactive),-0.918 (inactive),-0.334,0.872 (inactive),-0.143,1.56,-0.0741,-0.0444
CO[C@H](C1CCCCC1)[C@H](C)C=CCC(=O)OCCCc1ccccc1,-0.13,0.216,-0.155,-0.104,-0.163,-0.137,-0.647,0.567 (inactive),-0.175,-0.145,-0.53,1.37 (inactive),0.5 (inactive),1.49 (inactive),-0.242,-0.0775 (inactive),-0.192,-0.0107,-0.226,-0.134
COc1cccc([C@H]2Oc3ccc(OC)cc3C(=NOC(C)CN3CCCCc4nc(C)c(C)cc43)[C@@H]2O)c1 (stereo not given in full),0.161,-0.0173,-0.0005,0.561,0.0879,0.996,0.632,-2.06 (inactive),-0.0285,0.0854,1.03,-0.915 (inactive),-1.19 (inactive),-1.48 (inactive),1.45,1.25 (inactive),0.0344,0.0286,0.32,0.044
CON=Cc1ccc(C(=O)N2[C@H](c3ccc(C)cc3)[C@@H](C)CC[C@H]2C(=O)OC)cc1,-0.13,0.486,-0.134,0.363,0.489,0.424,0.843,0.0346 (inactive),0.267,-0.236,1.17,-0.0099 (inactive),-2 (inactive),-0.637 (inactive),1.23,0.823 (inactive),-0.293,0.292,0.772,-0.262
